From PubChem BioAssay (EPA / NIEHS) come the findings set out here.

Assay [1] can be described thus: ATG_NFI_CIS: Attagene CIS-FACTORIAL HepG2 Assay for human Nuclear Factor I (NFI) (AID 2282989). The following applies: HepG2 cis-regulatory reporter, NFI response element transcription; actives raise or lower the signal. The method, boiled down:
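After transient transfection of HepG2 with cis-promoter reporter constructs and 24 h dosing, RNA is reverse-transcribed, amplified, 6-FAM end-labelled and HpaI-digested before capillary analysis. Bidirectional curve fitting against DMSO.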

In assay [2] the target is Myc proto-oncogene protein (Homo sapiens) (UniProt P01106). Kind of assay: ATG_Myc_CIS: Attagene CIS-FACTORIAL HepG2 Assay for human Myelocytomatosis (Myc) Proto-Oncogene Transcription Factor (AID 2282990). The following applies: HepG2, Attagene cis-reporter transcription factor activity; actives raise or lower the signal. In short, it runs like this:
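Fluorescence intensity of reporter-specific cDNA fragments, separated by capillary electrophoresis, gives the signal. Transfected HepG2 cells carrying cis-promoter reporter constructs are incubated with compound for 24 h; DMSO serves as baseline.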

Assay [3] in a line: ATG_NF_kB_CIS: Attagene CIS-FACTORIAL HepG2 Assay for human Nuclear Factor Kappa B (NF-kB) (AID 2282991). The following applies: HepG2 Attagene cis-factorial NF-kB reporter mRNA; actives raise or lower the signal. In short, it runs like this:
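After 24 h compound incubation, transfected HepG2 cells yield total RNA; reporter cDNA is PCR-amplified, end-labelled with 6-FAM, HpaI-digested and analysed on a genetic analyser. Endogenous factor activity, DMSO-referenced bidirectional fit.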

The nature of assay [4]: ATG_NRF2_ARE_CIS: Attagene CIS-FACTORIAL HepG2 Assay for human Nuclear Factor Erythroid 2 Related Factor 2 (NFR2) response to Antioxidant Response Elements (ARE) (AID 2282992). The following applies: HepG2 Attagene ARE/NRF2 reporter, transcription factor activity; actives raise or lower the signal. The method, boiled down:
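Cis-factorial assay: transfected HepG2 reporter library, 24 h dosing, mRNA readout via RT-PCR/CE; DMSO-referenced bidirectional analysis.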

A short description of assay [5]: ATG_Oct_MLP_CIS: Attagene CIS-FACTORIAL HepG2 Assay for human Octamer-Binding Transcription Factor (Oct) (AID 2282993). The following applies: HepG2 Attagene cis-factorial Oct reporter, mRNA; actives raise or lower the signal. In short, it runs like this: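 Cells of the HepG2 line express promoter-controlled reporter sequences whose mRNA levels, after 24 h treatment, are measured by RT-PCR and capillary electrophoresis. Increases and decreases are scored relative to DMSO.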

Assay [6] deals with Cellular tumor antigen p53 (Homo sapiens) (UniProt P04637). In words: ATG_p53_CIS: Attagene CIS-FACTORIAL HepG2 Assay for human p53 Transcription Factor (AID 2282994). The following applies: HepG2 p53 cis-element reporter, Attagene mRNA; actives raise or lower the signal. The method, boiled down: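 Using HepG2 hepatoma cells carrying cis-acting multiplexed reporters, mRNA induction is detected after a 24 h exposure. Gain- and loss-of-signal responses are fitted relative to DMSO-treated cells.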
Sequence of Cellular tumor antigen p53 (Homo sapiens) (P04637 whole entry, looked up): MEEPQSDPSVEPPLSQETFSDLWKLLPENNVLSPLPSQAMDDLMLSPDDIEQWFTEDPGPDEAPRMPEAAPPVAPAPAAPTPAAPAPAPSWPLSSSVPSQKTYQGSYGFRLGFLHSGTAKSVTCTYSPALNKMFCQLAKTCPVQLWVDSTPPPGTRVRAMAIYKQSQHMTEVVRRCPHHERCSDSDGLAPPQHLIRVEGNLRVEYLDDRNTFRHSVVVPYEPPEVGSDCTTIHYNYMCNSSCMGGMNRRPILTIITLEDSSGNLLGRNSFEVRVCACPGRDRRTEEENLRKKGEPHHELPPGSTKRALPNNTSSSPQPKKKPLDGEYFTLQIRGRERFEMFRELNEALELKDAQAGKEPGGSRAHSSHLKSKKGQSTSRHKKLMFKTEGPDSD

Assay [7] is described as follows: BSK_3C_TissueFactor: BioMAP Diversity Plus: 3C Assay for Tissue Factor Biomarker Activity (AID 2282997). The following applies: BioMAP 3C HUVEC, tissue factor biomarker readout; actives raise or lower the signal. In short, it runs like this: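 Primary human umbilical vein endothelial cells in the 3C system were exposed to test chemical for 24 h, then Tissue Factor measured by ELISA. Activity was fitted bidirectionally against DMSO as negative control and baseline.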

Assay [8] in a line: BSK_3C_uPAR: BioMAP Diversity Plus: 3C Assay for Urokinase-type plasminogen activator receptor (uPAR) Biomarker Activity (AID 2282998). The following applies: BioMAP 3C HUVEC, uPAR biomarker ELISA; actives raise or lower the signal. In short, it runs like this: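 Endothelial primary cells of human umbilical vein origin received test chemical; 24 h later uPAR was assayed by ELISA. Fitting was bidirectional, DMSO as negative control.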
(In general: In an ELISA, binding on a coated surface is turned into a signal by an enzyme label.)

Assay [9] is described as follows: BSK_3C_VCAM1: BioMAP Diversity Plus: 3C Assay for Vascular cell adhesion molecule 1 (VCAM1) Biomarker Activity (AID 2282999). The following applies: BioMAP 3C HUVEC, VCAM1 ELISA, cytokine-stimulated; actives raise or lower the signal. The method, boiled down: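 Human umbilical vein endothelial cells (3C system), biomarker read by ELISA 24 h after dosing; bidirectional fit against DMSO baseline. Cytotoxicity tracked by SRB total-protein staining in parallel cultures at biomarker time.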

Assay [10] can be described thus: BSK_4H_Eotaxin3: BioMAP Diversity Plus: 4H Assay for Eotaxin 3 Biomarker Activity (AID 2283000). The following applies: primary human endothelial cells (HUVEC); actives raise or lower the signal. The method, boiled down:
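HUVEC, 24 h post-dose, ELISA for Eotaxin-3/CCL26. Gain or loss of signal fitted bidirectionally vs DMSO baseline.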

Assay [11] deals with human Peroxisome Proliferator-activated Receptor alpha (PPARa), PPARA (gene 5465) (UniProt Q07869). In words: ATG_PPARa_TRANS: Attagene TRANS-FACTORIAL HepG2 Assay for human Peroxisome Proliferator-activated Receptor alpha (PPARa) (AID 2283001; active = hit-call score of the fitted dose curve at least 0.9, where 1 is the maximum;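 as to AC50: potency for gain of reporter signal over DMSO so agonist or activator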). In short, it runs like this:
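Measures transcriptional activity of an exogenous chimeric PPARa-Gal4 protein in transiently transfected HepG2 cells after 24 h dosing. Reporter mRNA quantified via RT-PCR and capillary electrophoresis; DMSO served as negative control.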

Read-out in assay [12]: Intercellular Adhesion Molecule 1 (ICAM1), ICAM1 (gene 3383)
In words: BSK_3C_ICAM1: BioMAP Diversity Plus: 3C Assay for Intercellular Adhesion Molecule 1 (ICAM1) Biomarker Activity (AID 2283003). The following applies: primary human endothelial cells (HUVEC); actives raise or lower the signal. The method, boiled down: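 Primary human umbilical vein endothelial cells in the BioMAP 3C system were exposed to chemicals for 24 h, then ICAM-1 was quantified by ELISA. Activity was fitted bidirectionally against the DMSO negative control baseline.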

For assay [13], the target named is human Retinoic Acid Receptor beta (RARb), RARB (gene 5915) (UniProt P10826). In words: ATG_RARb_TRANS: Attagene TRANS-FACTORIAL HepG2 Assay for human Retinoic Acid Receptor beta (AID 2283004; active = hit-call score of the fitted dose curve at least 0.9, where 1 is the maximum). In short, it runs like this: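 HepG2 cells transiently transfected with multiplexed GAL4-UAS reporter units expressing chimeric NR–Gal4 fusions; 24 h compound exposure. Reporter mRNA quantified by RT-PCR, 6-FAM labelling, HpaI digestion and capillary electrophoresis; gain-of-signal fitted against DMSO baseline.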
Sequence of human Retinoic Acid Receptor beta (RARb), RARB (gene 5915) (P10826 whole entry, looked up, the tested form may be a part): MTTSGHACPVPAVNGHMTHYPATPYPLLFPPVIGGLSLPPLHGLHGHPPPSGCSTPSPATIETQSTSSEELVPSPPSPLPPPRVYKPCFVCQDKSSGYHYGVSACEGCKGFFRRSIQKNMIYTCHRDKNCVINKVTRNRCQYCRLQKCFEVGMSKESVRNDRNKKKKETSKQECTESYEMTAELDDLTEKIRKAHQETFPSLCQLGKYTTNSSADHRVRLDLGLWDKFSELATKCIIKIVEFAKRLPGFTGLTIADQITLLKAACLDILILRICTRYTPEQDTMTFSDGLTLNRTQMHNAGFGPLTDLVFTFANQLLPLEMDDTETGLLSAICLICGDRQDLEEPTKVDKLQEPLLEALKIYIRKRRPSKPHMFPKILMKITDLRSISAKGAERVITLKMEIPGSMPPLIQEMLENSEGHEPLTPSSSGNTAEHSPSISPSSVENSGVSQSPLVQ

Assay [14] can be described thus: BSK_3C_Proliferation: Cell Proliferation Assessment in the BioMAP Diversity Plus: 3C Assay (AID 2283006).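 As to AC50: potency may reflect either rise or fall in cell number versus DMSO.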 The following applies: primary human endothelial cells (HUVEC). The method, boiled down: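 Human umbilical vein endothelial cells were grown sub-confluent and exposed to chemical for 48 h, then fixed with 10% TCA and stained with 0.1% sulforhodamine B; absorbance at 560 nm gave relative cell number, fitted bidirectionally against DMSO baseline.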

Assay [15] concerns the target Peroxisome proliferator-activated receptor gamma (Homo sapiens) (UniProt P37231). In words: ATG_PPARg_TRANS: Attagene TRANS-FACTORIAL HepG2 Assay for human Peroxisome Proliferator-activated Receptor-gamma (PPARg) (AID 2283007; active = hit-call score of the fitted dose curve at least 0.9, where 1 is the maximum). The method, boiled down: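 Liver-derived HepG2 cells expressing an exogenous NR-Gal4 chimera alongside GAL4-UAS reporter genes; 24 h exposure. Fluorescence of reporter RT-PCR products, separated by capillary electrophoresis, gives mRNA induction relative to DMSO.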

The target of assay [16] is Nuclear receptor subfamily 1 group I member 2 (Homo sapiens) (UniProt O75469). In words: ATG_PXR_TRANS: Attagene TRANS-FACTORIAL HepG2 Assay for human Pregnane X Receptor (PXR) (AID 2283008; active = hit-call score of the fitted dose curve at least 0.9, where 1 is the maximum). The method, boiled down:
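Fluorescence intensity of FAM-labelled, HpaI-digested reporter amplicons, separated by capillary electrophoresis, quantifies induction. HepG2 cells with PXR-Gal4 trans-reporter system were exposed 24 h; DMSO defines baseline.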

For assay [17], the target named is human Retinoic Acid Receptor gamma (RARg), RARG (gene 5916) (UniProt P13631). Kind of assay: ATG_RARg_TRANS: Attagene TRANS-FACTORIAL HepG2 Assay for human Retinoic Acid Receptor gamma (RARg) (AID 2283009; active = hit-call score of the fitted dose curve at least 0.9, where 1 is the maximum). The method, boiled down: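 HepG2 cells transiently transfected with multiplexed reporter units expressing chimeric RARg-GAL4 and GAL4-UAS-driven reporters; 24 h compound exposure. Reporter mRNA quantified by RT-PCR with fluorescent labelling and capillary electrophoresis; gain-of-signal fitted relative to DMSO baseline.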
Sequence of human Retinoic Acid Receptor gamma (RARg), RARG (gene 5916) (P13631 whole entry, looked up, the tested form may be a part): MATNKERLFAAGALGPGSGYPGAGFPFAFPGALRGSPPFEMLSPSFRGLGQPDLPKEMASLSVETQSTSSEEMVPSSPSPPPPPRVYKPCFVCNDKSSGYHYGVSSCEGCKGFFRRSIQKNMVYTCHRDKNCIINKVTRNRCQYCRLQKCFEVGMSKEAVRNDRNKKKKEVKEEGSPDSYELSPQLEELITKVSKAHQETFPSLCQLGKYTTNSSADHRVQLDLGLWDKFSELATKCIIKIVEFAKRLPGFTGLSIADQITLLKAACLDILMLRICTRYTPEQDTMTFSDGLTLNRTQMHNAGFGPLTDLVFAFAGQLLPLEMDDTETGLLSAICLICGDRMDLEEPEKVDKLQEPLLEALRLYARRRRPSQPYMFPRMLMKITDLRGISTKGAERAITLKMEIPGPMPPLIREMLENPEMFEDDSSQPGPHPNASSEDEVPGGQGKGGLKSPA

In assay [18] the target is human Peroxisome Proliferator-activated Receptor delta (PPARd), PPARD (gene 5467) (UniProt Q03181). In words: ATG_PPARd_TRANS: Attagene TRANS-FACTORIAL HepG2 Assay for human Peroxisome Proliferator-activated Receptor delta (PPARd) (AID 2283002; active = hit-call score of the fitted dose curve at least 0.9, where 1 is the maximum). In short, it runs like this: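 Fluorescence from capillary electrophoresis of labelled RT-PCR reporter fragments gives the signal; DMSO sets baseline. Cells: HepG2 transiently carrying GAL4-UAS reporter units plus chimeric nuclear receptor-Gal4 proteins, exposed to chemicals for 24 h.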
Sequence of human Peroxisome Proliferator-activated Receptor delta (PPARd), PPARD (gene 5467) (Q03181 whole entry, looked up, the tested form may be a part): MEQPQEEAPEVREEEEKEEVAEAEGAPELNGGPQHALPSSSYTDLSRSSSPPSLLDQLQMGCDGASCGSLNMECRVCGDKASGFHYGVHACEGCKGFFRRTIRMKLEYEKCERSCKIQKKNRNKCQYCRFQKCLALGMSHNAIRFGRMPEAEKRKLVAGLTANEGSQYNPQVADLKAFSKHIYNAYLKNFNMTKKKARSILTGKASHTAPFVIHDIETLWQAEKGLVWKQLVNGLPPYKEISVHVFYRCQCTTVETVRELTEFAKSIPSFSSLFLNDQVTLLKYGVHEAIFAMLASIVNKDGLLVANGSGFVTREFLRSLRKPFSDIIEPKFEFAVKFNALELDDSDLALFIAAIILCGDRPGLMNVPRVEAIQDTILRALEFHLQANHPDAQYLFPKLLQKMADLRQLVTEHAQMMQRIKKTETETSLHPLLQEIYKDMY

Assay [19] has as its target human RAR-related Orphan Receptor beta (RORb), RORB (gene 6096) (UniProt Q92753). In words: ATG_RORb_TRANS: Attagene TRANS-FACTORIAL HepG2 Assay for human RAR-related Orphan Receptor beta (RORb) (AID 2283010; active = hit-call score of the fitted dose curve at least 0.9, where 1 is the maximum). In short, it runs like this:
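HepG2 cells were transiently transfected with multiplexed GAL4-UAS reporter units expressing chimeric nuclear receptor–GAL4 proteins, then dosed for 24 h. Reporter mRNA was quantified by RT-PCR with fluorescent labelling and capillary electrophoresis; gain of signal was fitted relative to DMSO.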

Assay [20] has as its target Retinoic acid receptor alpha (Homo sapiens) (UniProt P10276). In words: ATG_RARa_TRANS: Attagene TRANS-FACTORIAL HepG2 Assay for human Retinoic Acid Receptor alpha (RARa) (AID 2283005; active = hit-call score of the fitted dose curve at least 0.9, where 1 is the maximum). In short, it runs like this:
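HepG2 transiently transfected with multiplex GAL4-UAS reporter units including a human RARa–GAL4 chimera; 24 h compound exposure. Reporter mRNA quantified by RT-PCR, 6-FAM labeling and capillary electrophoresis; gain of signal versus DMSO.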

Records with an inconclusive call do not appear. Active and inactive are the calls of the source. The calls were made as follows, unless noted: active = hit-call score of the fitted dose curve at least 0.9, where 1 is the maximum; inactive = score below 0.9.

Sequence of human Peroxisome Proliferator-activated Receptor alpha (PPARa), PPARA (gene 5465) (Q07869 whole entry, looked up, the tested form may be a part): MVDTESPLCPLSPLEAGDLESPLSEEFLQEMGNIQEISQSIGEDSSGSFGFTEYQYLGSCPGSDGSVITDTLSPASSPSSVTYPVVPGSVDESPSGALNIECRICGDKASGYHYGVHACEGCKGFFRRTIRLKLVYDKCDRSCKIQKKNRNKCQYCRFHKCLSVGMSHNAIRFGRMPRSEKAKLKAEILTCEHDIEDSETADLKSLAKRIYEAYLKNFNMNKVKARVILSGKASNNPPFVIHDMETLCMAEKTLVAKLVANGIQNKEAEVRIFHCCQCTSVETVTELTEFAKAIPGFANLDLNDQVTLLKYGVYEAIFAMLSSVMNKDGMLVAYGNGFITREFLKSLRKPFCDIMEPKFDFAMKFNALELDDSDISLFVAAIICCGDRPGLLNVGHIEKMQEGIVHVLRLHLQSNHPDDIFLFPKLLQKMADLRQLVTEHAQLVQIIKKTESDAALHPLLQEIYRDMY
Sequence of Peroxisome proliferator-activated receptor gamma (Homo sapiens) (P37231 whole entry, looked up, the tested form may be a part): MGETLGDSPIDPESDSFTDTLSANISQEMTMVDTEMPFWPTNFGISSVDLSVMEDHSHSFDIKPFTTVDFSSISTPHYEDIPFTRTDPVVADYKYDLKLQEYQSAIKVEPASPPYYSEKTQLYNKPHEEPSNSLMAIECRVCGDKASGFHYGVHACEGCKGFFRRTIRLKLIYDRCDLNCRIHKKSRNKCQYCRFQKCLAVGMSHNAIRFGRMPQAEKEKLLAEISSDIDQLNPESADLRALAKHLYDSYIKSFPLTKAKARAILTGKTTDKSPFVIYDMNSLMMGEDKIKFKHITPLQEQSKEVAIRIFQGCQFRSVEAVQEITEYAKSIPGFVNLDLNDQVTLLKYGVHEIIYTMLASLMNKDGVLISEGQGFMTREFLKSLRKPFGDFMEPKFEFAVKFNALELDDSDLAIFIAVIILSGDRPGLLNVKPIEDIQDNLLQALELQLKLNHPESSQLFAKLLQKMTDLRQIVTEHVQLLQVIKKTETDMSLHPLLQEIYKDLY
Sequence of Myc proto-oncogene protein (Homo sapiens) (P01106 whole entry, looked up, the tested form may be a part): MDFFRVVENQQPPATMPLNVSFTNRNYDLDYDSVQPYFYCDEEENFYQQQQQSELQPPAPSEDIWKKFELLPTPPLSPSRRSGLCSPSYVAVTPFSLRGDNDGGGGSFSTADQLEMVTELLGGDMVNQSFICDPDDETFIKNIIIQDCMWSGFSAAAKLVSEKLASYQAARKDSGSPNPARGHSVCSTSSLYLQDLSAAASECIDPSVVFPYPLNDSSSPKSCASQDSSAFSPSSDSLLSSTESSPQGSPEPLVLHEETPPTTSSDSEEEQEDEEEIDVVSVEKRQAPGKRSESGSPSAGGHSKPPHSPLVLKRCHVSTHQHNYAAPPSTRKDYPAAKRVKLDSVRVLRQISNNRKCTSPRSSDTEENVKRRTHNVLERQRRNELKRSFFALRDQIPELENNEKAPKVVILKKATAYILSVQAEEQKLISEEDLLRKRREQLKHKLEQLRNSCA
Sequence of Nuclear receptor subfamily 1 group I member 2 (Homo sapiens) (O75469 whole entry, looked up, the tested form may be a part): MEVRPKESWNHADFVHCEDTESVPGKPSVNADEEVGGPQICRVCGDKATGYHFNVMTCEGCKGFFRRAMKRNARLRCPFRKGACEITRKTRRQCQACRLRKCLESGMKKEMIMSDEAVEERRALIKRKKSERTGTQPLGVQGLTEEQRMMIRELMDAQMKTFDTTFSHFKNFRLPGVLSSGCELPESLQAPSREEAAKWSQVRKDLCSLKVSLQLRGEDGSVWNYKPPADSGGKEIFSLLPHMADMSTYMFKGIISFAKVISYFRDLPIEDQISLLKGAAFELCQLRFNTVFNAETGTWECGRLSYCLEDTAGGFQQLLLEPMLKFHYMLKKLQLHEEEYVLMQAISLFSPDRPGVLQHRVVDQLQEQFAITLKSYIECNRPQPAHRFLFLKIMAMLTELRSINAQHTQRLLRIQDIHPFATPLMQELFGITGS
Sequence of Retinoic acid receptor alpha (Homo sapiens) (P10276 whole entry, looked up, the tested form may be a part): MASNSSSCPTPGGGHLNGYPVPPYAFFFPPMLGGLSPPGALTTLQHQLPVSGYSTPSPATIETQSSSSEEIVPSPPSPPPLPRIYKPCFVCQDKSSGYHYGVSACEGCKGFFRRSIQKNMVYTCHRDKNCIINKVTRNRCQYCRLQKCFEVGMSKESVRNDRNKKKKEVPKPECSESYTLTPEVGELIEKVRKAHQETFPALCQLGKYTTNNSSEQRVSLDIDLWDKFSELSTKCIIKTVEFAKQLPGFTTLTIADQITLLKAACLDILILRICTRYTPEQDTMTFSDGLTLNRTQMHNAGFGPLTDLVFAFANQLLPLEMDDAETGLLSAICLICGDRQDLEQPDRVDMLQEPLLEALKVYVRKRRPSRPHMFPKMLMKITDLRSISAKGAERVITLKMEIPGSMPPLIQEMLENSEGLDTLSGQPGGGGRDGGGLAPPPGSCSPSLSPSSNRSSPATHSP
Sequence of human RAR-related Orphan Receptor beta (RORb), RORB (gene 6096) (Q92753 whole entry, looked up, the tested form may be a part): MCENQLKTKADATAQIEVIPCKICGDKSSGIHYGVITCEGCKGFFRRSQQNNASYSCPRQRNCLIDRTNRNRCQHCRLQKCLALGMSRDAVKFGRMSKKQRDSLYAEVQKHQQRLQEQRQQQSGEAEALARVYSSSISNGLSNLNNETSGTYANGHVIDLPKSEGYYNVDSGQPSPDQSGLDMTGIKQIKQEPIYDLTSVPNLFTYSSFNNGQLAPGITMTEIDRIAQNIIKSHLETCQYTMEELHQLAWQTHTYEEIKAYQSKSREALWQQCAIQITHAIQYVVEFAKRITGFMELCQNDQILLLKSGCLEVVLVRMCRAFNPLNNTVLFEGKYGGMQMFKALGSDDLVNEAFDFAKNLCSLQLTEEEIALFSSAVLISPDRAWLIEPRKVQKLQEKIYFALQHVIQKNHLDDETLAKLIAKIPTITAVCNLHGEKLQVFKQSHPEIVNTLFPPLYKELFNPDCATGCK

The AC50 is the concentration giving half of the maximal activity seen. Turning to `Cc1cc(CCC(=O)OCCOCCOCCOC(=O)CCc2cc(C)c(O)c(C(C)(C)C)c2)cc(C(C)(C)C)c1O`, the result in [1], in assay [2], in assay [3], in [5], in assay [6] and in assay [7] was inactive. Also, the result in assay [9], in [10], in [11], in assay [12], in assay [13] and in assay [14] was inactive. Also, the result in [17] was inactive. Besides, the half-maximal activity concentration (AC50) is 23.4 µM (active) in [4], 17.8 µM (active) in assay [8], 24.2 µM (active) in assay [15] and 23.3 µM (active) in [16].
Consider `CC(=O)c1ccccn1`, for which the call in [1], in [2], in assay [3], in assay [4], in assay [5] and in assay [6] was inactive.
For `CCc1ccc(O)cc1`, the compound was called inactive in assay [1], in [2], in assay [3], in assay [4], in [5] and in [6]. Moreover, the call in [11], in [18], in [13], in assay [15] and in assay [19] was inactive.
On to `CC(C)(C)CC(C)(C)c1ccc(OCCOCC[N+](C)(C)Cc2ccccc2)cc1`, for which the call in [1], in [2], in [3], in assay [5], in assay [18] and in assay [13] was inactive. In addition, the call in [15] was inactive. For the same compound, the AC50 is 6.71 µM (active) in assay [4]; 8.35 µM (active) in assay [6]; 7.26 µM (active) in assay [7]; 5 µM (active) in assay [8]; 7.65 µM (active) in assay [9]; 7.69 µM (active) in assay [10]. Also, the AC50 in assay [11] was 14.4 µM (active); in assay [12] it was 8.87 µM (active); in assay [14], 7.08 µM (active).
Regarding `O=C1OC2(c3ccccc31)c1ccc(O)c(Br)c1Oc1c2ccc(O)c1Br`, the compound was classed as inactive in assay [1], in assay [2], in [3], in assay [4], in [5] and in [6]. In addition, the compound was called inactive in assay [11], in assay [18], in assay [12], in [20], in [15] and in assay [17]. Moreover, the AC50 in [7] was 31.9 µM (active); in assay [8] it was 20 µM (active); in assay [9], 20 µM (active); in assay [10] it was 28.9 µM (active); in assay [14], 9.61 µM (active).
